Common to all, as to assay: DAPPL (digital affinity profiling via proximity ligation, sequencing); 10 mM Tris-HCl pH 7.5, 50 mM NaCl, 1 mM DTT, 4% glycerol, room temperature, 30 min; GST-TFs on glutathione beads, 16-mer random dsDNA library, 0.1% formaldehyde crosslink after washing; high values mean tight binding
Assay [1] has as its target T1, FEV (Homo sapiens, UniProt Q99581 1-238).
T1 sequence: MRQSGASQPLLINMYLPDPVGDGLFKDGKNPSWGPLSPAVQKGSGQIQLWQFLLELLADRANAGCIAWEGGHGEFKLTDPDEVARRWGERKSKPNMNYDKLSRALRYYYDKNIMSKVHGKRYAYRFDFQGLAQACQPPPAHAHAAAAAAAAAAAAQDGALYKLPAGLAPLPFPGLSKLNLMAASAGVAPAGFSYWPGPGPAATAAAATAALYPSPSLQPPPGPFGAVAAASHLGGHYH
The note with it: protein: recombinant; tags: N-terminal GST; dsDNA, one strand shown. Put shortly:
(§1)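 Human transcription factors were made in yeast as GST fusions, captured on glutathione beads and barcoded with DNA. With a tag-only sample included, the pool was incubated with 200 nmole of a random double-stranded 16-mer DNA library in Tris/NaCl/DTT/glycerol buffer at room temperature for 30 min, then crosslinked with 0.1% formaldehyde after washing, ligated by proximity, amplified and sequenced. For binding signal, each hexamer's read frequency for a factor is divided by its frequency for the tag-only sample.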

The target of assay [2] is ETV5 (Homo sapiens, UniProt P41161 1-510). The note with it: protein: recombinant; tags: N-terminal GST; dsDNA, one strand shown. Summed up:
as §1

Assay [3] deals with HSF1 (Homo sapiens, UniProt Q00613 1-529). The note with it: protein: recombinant; tags: N-terminal GST; chain copies: 3; dsDNA, one strand shown. Put shortly:
as §1

Assay [4] addresses T2, SPIC (Homo sapiens, UniProt Q8N5J4 1-248).
T2 sequence: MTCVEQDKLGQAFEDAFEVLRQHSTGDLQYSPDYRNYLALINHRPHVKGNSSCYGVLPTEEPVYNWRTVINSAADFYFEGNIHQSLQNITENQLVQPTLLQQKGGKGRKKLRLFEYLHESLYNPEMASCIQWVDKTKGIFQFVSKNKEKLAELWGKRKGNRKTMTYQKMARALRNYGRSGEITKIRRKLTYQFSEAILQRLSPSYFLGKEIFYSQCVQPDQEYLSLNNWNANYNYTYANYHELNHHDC
The note with it: protein: recombinant; tags: N-terminal GST; dsDNA, one strand shown. Put shortly: as §1

For assay [5], the target named is ELF4 (Homo sapiens, UniProt Q99607 1-663). The note with it: protein: recombinant; tags: N-terminal GST; dsDNA, one strand shown. Summed up: as §1
Chain of ELF4 (Q99607 whole entry): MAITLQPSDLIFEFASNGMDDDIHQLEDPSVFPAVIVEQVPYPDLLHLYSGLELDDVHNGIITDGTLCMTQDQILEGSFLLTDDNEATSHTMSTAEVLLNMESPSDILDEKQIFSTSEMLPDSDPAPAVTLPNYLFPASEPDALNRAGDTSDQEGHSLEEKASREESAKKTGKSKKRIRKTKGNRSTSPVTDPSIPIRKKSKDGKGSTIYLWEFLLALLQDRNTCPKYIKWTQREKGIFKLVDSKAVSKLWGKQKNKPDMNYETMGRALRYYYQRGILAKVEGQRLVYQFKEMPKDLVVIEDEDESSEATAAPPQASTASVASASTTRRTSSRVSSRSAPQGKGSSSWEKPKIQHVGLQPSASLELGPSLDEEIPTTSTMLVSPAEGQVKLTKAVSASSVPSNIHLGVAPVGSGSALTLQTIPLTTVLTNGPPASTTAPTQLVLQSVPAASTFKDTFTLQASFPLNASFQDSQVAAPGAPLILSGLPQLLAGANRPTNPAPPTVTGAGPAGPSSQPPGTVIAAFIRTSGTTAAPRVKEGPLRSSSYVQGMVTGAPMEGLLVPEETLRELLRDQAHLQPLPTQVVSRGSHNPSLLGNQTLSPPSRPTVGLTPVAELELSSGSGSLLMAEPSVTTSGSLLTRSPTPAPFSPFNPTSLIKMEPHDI
Assay [6] concerns the target T3, ELK4 (Homo sapiens, UniProt P28324-2 1-405).
T3 sequence: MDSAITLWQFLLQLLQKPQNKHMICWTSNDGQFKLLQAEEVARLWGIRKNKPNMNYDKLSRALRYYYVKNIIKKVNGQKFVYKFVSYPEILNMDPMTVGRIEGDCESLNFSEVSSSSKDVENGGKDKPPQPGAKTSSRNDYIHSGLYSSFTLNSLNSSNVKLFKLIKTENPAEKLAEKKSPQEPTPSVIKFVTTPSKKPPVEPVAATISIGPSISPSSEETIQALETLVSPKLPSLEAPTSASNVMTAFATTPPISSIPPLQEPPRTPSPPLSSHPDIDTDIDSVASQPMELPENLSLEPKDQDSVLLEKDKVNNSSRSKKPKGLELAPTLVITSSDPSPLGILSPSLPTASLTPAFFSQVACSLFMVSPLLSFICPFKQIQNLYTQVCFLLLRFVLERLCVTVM
The note with it: protein: recombinant; tags: N-terminal GST; dsDNA, one strand shown. Summed up:
as §1

The target in assay [7] is T4, ETV2 (Homo sapiens, UniProt O00321 1-342).
T4 sequence: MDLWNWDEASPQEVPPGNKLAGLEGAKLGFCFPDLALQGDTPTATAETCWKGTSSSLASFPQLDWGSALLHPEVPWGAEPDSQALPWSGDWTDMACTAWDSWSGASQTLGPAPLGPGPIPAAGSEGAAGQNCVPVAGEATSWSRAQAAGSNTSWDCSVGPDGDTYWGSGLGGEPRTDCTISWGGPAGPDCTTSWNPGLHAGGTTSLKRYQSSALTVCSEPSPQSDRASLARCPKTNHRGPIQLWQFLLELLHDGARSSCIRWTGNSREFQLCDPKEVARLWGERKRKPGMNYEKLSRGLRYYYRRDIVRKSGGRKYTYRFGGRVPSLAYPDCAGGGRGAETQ
The note with it: protein: recombinant; tags: N-terminal GST; dsDNA, one strand shown. Put shortly:
as §1

In assay [8] the target is T5, ELF3 (Homo sapiens, UniProt P78545 1-371).
T5 sequence: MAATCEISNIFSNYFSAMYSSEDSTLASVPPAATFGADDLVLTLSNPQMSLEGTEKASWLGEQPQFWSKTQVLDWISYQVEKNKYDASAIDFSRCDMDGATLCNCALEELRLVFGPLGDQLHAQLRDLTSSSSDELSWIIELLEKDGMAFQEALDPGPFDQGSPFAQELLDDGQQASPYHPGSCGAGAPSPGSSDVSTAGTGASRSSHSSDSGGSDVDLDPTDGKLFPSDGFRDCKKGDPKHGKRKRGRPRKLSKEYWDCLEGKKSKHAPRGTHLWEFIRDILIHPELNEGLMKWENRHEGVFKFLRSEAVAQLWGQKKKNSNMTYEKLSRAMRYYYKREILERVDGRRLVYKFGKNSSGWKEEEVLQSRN
The note with it: protein: recombinant; tags: N-terminal GST; dsDNA, one strand shown. Summed up:
as §1

In assay [9] the target is CRX (Homo sapiens, UniProt O43186 1-299). To be noted: protein: recombinant; tags: N-terminal GST; dsDNA, one strand shown. Put shortly: as §1
Chain of CRX (O43186 whole entry): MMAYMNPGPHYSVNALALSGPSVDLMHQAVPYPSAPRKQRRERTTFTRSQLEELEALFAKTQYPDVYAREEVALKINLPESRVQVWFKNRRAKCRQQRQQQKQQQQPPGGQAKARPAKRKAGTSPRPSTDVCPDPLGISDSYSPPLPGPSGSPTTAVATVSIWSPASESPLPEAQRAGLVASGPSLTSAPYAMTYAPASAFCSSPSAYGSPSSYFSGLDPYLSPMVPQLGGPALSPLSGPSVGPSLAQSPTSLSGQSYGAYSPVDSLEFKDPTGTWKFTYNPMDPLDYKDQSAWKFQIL
For assay [10], the target named is ETV1 (Homo sapiens, UniProt P50549 1-477). To be noted: protein: recombinant; tags: N-terminal GST; dsDNA, one strand shown. Summed up:
as §1

In assay [11] the target is T6, ERF (Homo sapiens, UniProt P50548 1-548).
T6 sequence: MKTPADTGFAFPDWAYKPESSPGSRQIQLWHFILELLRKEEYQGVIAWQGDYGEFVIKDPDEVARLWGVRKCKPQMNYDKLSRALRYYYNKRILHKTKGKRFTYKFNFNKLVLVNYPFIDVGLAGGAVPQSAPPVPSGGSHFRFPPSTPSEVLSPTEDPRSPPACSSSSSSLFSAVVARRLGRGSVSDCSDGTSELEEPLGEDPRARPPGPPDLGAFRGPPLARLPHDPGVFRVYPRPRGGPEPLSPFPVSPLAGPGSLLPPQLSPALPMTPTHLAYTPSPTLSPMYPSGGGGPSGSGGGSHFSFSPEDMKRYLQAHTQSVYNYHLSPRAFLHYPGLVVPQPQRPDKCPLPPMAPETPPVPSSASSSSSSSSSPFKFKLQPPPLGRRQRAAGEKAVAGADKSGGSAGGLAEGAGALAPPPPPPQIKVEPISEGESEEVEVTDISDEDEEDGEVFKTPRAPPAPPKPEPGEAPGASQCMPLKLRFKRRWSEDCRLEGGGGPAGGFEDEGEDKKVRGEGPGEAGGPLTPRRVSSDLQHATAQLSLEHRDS
The note with it: protein: recombinant; tags: N-terminal GST; dsDNA, one strand shown. Put shortly: as §1

Assay [12] addresses T7, ETV3L (Homo sapiens, UniProt Q6ZN32 1-361).
T7 sequence: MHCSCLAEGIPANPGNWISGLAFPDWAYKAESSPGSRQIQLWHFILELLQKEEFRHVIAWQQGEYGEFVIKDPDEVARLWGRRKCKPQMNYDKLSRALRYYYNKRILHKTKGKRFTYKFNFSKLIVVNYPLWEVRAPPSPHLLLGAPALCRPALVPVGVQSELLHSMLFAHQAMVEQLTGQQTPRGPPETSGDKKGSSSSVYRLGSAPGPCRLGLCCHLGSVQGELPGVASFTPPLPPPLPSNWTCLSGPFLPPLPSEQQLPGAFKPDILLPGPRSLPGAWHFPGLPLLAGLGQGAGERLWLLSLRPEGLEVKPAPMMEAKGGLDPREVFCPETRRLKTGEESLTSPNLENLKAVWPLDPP
The note with it: protein: recombinant; tags: N-terminal GST; dsDNA, one strand shown. Summed up:
as §1

For assay [13], the target named is T8, ETS2 (Homo sapiens, UniProt P15036 1-469).
T8 sequence: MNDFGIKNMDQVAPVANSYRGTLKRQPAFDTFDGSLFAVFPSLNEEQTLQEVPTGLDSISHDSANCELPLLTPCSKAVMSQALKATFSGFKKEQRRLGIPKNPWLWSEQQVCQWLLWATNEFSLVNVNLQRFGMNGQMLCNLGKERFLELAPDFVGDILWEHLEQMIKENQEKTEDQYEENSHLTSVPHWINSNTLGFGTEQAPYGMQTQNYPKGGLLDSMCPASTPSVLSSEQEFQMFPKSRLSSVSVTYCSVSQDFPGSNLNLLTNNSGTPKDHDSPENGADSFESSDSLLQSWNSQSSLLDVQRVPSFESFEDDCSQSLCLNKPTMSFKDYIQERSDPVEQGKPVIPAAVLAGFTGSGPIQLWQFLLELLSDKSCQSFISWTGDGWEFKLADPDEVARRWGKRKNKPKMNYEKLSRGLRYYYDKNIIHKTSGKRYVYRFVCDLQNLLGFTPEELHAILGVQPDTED
The note with it: protein: recombinant; tags: N-terminal GST; dsDNA, one strand shown. Summed up:
as §1

In assay [14] the target is T9, SPDEF (Homo sapiens, UniProt O95238 1-335).
T9 sequence: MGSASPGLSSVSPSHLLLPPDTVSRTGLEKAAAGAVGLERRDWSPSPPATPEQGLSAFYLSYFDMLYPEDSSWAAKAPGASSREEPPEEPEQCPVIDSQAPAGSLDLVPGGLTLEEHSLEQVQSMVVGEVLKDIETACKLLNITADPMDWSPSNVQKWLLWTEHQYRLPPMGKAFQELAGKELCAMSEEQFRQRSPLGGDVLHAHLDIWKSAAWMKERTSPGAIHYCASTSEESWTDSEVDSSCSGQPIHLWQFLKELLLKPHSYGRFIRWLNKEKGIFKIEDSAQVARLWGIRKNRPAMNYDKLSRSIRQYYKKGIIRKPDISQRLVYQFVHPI
To be noted: protein: recombinant; tags: N-terminal GST; dsDNA, one strand shown. Put shortly:
as §1

Assay [15] has as its target T10, ETV7 (Homo sapiens, UniProt Q9Y603 1-341).
T10 sequence: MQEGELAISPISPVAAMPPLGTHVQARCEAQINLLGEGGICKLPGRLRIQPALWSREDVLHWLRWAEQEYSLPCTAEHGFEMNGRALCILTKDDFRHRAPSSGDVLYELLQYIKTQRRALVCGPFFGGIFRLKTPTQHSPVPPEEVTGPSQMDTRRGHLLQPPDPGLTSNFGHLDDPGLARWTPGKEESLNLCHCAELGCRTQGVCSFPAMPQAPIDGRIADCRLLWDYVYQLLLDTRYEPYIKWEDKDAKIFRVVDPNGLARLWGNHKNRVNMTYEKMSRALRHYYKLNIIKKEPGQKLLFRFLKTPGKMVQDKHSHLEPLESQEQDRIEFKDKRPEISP
To be noted: protein: recombinant; tags: N-terminal GST; dsDNA, one strand shown. Summed up:
as §1

Assay [16] addresses T11, ELF5 (Homo sapiens, UniProt Q9UKW6-2 1-255).
T11 sequence: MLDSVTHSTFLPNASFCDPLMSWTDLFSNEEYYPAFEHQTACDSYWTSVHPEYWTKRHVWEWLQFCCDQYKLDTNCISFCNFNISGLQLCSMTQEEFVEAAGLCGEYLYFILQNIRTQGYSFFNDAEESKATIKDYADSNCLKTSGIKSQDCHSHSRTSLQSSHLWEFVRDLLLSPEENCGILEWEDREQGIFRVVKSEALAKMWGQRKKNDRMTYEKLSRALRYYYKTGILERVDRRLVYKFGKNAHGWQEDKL
To be noted: protein: recombinant; tags: N-terminal GST; dsDNA, one strand shown. Summed up:
as §1

In assay [17] the target is T12, ETV3 (Homo sapiens, UniProt P41162-2 1-143).
T12 sequence: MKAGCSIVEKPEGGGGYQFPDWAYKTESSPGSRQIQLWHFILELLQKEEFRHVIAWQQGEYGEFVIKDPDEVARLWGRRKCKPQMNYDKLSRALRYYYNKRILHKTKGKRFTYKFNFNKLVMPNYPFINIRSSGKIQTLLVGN
To be noted: protein: recombinant; tags: N-terminal GST; dsDNA, one strand shown. Summed up:
as §1

For assay [18], the target named is ETV6 (Homo sapiens, UniProt P41212 1-452). To be noted: protein: recombinant; tags: N-terminal GST; dsDNA, one strand shown. Put shortly: as §1
Chain of ETV6 (P41212 whole entry): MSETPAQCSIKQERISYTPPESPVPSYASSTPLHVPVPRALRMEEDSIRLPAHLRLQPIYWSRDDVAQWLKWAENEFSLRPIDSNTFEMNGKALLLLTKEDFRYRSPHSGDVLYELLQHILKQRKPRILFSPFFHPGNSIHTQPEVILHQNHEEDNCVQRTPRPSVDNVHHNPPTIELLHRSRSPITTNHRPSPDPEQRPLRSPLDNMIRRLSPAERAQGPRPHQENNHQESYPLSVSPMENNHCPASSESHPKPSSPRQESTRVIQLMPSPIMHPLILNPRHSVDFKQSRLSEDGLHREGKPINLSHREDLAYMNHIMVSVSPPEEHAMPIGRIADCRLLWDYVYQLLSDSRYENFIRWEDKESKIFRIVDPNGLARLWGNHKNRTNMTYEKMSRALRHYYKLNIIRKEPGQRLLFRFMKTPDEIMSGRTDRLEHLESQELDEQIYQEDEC

Chain of ETV5 (P41161 whole entry): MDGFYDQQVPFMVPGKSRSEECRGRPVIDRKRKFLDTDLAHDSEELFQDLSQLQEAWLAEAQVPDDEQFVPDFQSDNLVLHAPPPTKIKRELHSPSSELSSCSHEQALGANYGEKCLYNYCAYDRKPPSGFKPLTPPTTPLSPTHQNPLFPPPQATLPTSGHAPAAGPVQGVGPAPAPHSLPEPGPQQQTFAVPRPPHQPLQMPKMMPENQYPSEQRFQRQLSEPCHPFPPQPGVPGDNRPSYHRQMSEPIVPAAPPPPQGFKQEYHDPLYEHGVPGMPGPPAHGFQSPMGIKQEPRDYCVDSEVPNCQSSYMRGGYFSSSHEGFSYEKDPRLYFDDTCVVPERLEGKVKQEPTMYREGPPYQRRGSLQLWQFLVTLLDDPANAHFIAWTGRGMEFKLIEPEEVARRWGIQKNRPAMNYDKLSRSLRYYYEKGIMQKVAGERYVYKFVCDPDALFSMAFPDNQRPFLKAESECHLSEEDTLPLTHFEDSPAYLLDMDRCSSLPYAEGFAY
Chain of ETV1 (P50549 whole entry): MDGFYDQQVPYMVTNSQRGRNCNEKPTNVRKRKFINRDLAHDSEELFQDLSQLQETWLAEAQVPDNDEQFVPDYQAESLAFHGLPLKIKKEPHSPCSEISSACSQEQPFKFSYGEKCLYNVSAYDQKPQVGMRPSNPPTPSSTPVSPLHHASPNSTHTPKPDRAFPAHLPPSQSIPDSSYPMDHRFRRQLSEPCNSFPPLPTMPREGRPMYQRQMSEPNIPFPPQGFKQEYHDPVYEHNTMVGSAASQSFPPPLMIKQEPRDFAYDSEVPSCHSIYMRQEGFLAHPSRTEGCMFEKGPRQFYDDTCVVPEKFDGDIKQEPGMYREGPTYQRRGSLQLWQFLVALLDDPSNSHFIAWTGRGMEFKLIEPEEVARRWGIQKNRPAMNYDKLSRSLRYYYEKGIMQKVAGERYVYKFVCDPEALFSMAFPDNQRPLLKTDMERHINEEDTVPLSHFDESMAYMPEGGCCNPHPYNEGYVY
Chain of HSF1 (Q00613 whole entry): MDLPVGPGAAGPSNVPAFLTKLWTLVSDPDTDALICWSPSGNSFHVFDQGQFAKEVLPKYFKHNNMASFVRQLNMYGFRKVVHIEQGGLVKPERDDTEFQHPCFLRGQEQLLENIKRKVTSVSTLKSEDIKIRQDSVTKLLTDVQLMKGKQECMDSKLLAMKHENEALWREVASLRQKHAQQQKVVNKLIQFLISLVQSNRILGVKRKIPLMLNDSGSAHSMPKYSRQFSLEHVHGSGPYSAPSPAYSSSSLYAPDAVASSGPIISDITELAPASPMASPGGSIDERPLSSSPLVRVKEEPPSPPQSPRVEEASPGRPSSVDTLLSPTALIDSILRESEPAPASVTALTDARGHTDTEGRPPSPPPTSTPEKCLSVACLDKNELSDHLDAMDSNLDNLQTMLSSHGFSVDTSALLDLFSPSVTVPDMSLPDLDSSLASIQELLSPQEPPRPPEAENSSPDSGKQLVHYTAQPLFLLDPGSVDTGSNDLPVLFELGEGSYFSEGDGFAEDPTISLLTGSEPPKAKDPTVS

As for GTCTCA, the binding signal in assay [1] is 1.25 fold enrichment (6-mer frequency, TF over GST control); in assay [2] it was 1.4 fold enrichment (6-mer frequency, TF over GST control); in assay [3], 1.01 fold enrichment (6-mer frequency, TF over GST control); in [4], 1.4 fold enrichment (6-mer frequency, TF over GST control); in assay [5] it was 1.33 fold enrichment (6-mer frequency, TF over GST control); in assay [6], 1.34 fold enrichment (6-mer frequency, TF over GST control). The binding signal in assay [7] is 1.32 fold enrichment (6-mer frequency, TF over GST control); in assay [8] it was 1.48 fold enrichment (6-mer frequency, TF over GST control); in [9] it was 1.12 fold enrichment (6-mer frequency, TF over GST control); in assay [10], 1.24 fold enrichment (6-mer frequency, TF over GST control); in [11] it was 1.37 fold enrichment (6-mer frequency, TF over GST control); in assay [12], 1.3 fold enrichment (6-mer frequency, TF over GST control). For the same sequence, the binding signal is 1.34 fold enrichment (6-mer frequency, TF over GST control) in [13]; 1.29 fold enrichment (6-mer frequency, TF over GST control) in assay [14]; 1.13 fold enrichment (6-mer frequency, TF over GST control) in assay [15]; 1.3 fold enrichment (6-mer frequency, TF over GST control) in assay [16]; 1.32 fold enrichment (6-mer frequency, TF over GST control) in assay [17]; 1.16 fold enrichment (6-mer frequency, TF over GST control) in assay [18].
